# Bioassay records as filed in PubChem.
# In the library only some 2.9% were active in any assay of this set; here they are far more common.
# E-sel TNF inh – TNF alpha driven E-selectin expression inhibition; HUVEC TNFa-induced E-selectin immunofluorescence, high content; inhibition, % at 2 µM; hit rate 0.71% among 120,000;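 active means inhibition above the batch mean plus 3 SD, and confirmed as a hit on visual image review, cut at about 43% in these data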;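 further: 0% = TNF-stimulated DMSO wells and 100% = unstimulated control wells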
# cytoskel mod – modifiers of cytoskeleton assembly; HUVEC TNFa F-actin phalloidin imaging, high content; inhibition, % at 2 µM; hit rate 0.18% among 91,000;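 active means inhibition above the batch mean plus 3 SD and confirmed as a hit by visual image inspection, cut at about 30% in these data, passing the limit was not always enough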
# ERb coact inh – blocks coactivator binding to human estrogen receptor beta. Q92731. hit rate 1.3% among 86,000. TR-FRET ER-beta LBD / SRC1-Cy5 peptide binding; receptor agonist-loaded with 1 µM estradiol. inhibition, % at 25.6 µM. AID 633;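 active means compounds whose percent inhibition of the receptor-coactivator binding signal exceeds about 50% in the single-dose screen, limit read from the data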;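 further: 0% = receptor plus peptide wells without compound and 100% = peptide-only wells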
# Target sequence (Q92731 whole entry, looked up, the tested form may be a part): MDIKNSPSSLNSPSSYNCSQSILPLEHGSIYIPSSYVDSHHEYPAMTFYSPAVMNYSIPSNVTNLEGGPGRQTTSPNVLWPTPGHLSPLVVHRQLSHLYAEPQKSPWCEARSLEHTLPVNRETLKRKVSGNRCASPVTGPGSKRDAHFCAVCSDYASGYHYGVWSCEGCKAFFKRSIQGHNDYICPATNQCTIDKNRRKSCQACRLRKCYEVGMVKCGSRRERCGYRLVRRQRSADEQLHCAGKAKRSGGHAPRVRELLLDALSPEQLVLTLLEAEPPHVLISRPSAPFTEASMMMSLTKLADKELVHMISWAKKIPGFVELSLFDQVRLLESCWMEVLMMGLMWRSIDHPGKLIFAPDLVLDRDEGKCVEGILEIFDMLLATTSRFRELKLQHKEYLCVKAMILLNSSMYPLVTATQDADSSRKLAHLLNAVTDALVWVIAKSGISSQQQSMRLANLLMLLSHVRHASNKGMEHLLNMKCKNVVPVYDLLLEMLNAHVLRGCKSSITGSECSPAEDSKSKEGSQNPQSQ
# ERa SRC1 pot – enhances coactivator binding to human estrogen receptor alpha; P03372; TR-FRET ERalpha-LBD/SRC-Cy5 coactivator binding, 2 h; 100 = basal binding, no effect; coactivator binding (% of control), % at 25.6 µM; hit rate 1.3% among 86,000; in the data active means activity above about 200%;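 further: binding measured in presence of low estradiol as agonist stimulus; 0% = peptide alone without receptor and 100% = receptor with peptide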
# ERa SRC1 inh – blocks coactivator binding to human estrogen receptor alpha | inhibition, % at 25.6 µM | TR-FRET ER-alpha LBD / SRC-1 peptide, estradiol-bound | hit rate 1.7% among 86,000 | AID 629; in the data active means inhibition above about 50%;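 further: 0% = receptor plus peptide control and 100% = peptide only without receptor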
# Calb biofilm kill – kills Candida albicans biofilms; C. albicans biofilm + clotrimazole, Alamar Blue; inhibition, % at 6 µM; hit rate 0.14% among 85,000;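 active means inhibition above 20%; inactive means inhibition below 20%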;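 further: preformed 24 hr biofilms exposed to compound for 48 hr; 0% = biofilm without compound and 100% = blank killed by clotrimazole plus chlorhexidine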
# The depositor's hits bear a star; . = not tested or not shown; [ ] = dose if it differs, or a comment.
SMILES,E-sel TNF inh,cytoskel mod,ERb coact inh,ERa SRC1 pot,ERa SRC1 inh,Calb biofilm kill
O=C(Nc1nc(-c2ccccn2)cs1)c1ccc(Br)s1,-21,-18,-11,473*,-12,3
CC(=O)Nc1ccc2c(c1)ncn2-c1ccc(C)cc1,-13,.,.,.,.,.
Cc1c(C(=O)Nc2ccc3c(c2)OCCO3)sc2nc(-c3ccccc3)cn12,13,-12,-23,100,-24,5
Fc1ccc(Cn2nnnc2CN2CCN(C3CCCCC3)CC2)cc1,9,-32,1,218*[fluorescence artefact?],-4,4
C=C(C)CSc1nc2c(cc1C#N)CCC2,.,-19,99*[fluorescence artefact?],125,4,6
CCc1cccc(C)c1NC(=O)CSc1nnc(CCCOc2ccc(Cl)cc2Cl)n1C,-10,.,.,.,.,.
O=C(NCc1ccco1)C1CCCN(S(=O)(=O)c2cccc3cccnc23)C1 (stereo not given),31,-4,1,110,-2,9
C#CCSc1nnc(-c2ccc([N+](=O)[O-])cc2)o1,16,.,.,.,.,.
CCOC(=O)N1CCC(=NNS(=O)(=O)c2cccc([N+](=O)[O-])c2)CC1,-24,14,.,.,.,.
c1ccc(NC2=NCCCCS2)cc1,54*,4,-11,108,-4,8
CCOc1ccc(NC(=O)NC(=O)N(C(C)C)S(C)(=O)=O)cc1,14,.,.,.,.,.
CCOC(=O)N1CCC(Nc2c(N3CCN(c4cccc(C(F)(F)F)c4)CC3)c(=O)c2=O)CC1,0,48,63*[fluorescence artefact?],99,-5,-3
COCCOC(=O)c1c(C)oc2ccc(OCc3cc(C(=O)OC)oc3C)cc12,-6,2,-4,101,-2,1
Cc1cc(NC(=O)CSc2ncnc3sc4c(c23)CCC(C)C4)no1 (stereo not given),.,.,24,375*[fluorescence artefact?],22,3
Cc1cccc(NC2=C(Cl)C(=O)OC2NC(=O)c2ccccc2)c1 (stereo not given),-3,-10,-4,90,3,5
O=C(O)c1ccc(-c2ccccc2Cl)o1,-21,.,-5,115,-9,2
Cc1nc(SCn2nnc3ccccc3c2=O)c2c(C)c(C)sc2n1,.,.,29,98,64*[fluorescence artefact?],2
O=C(Nc1sc2c(c1C(=O)O)CCC2)c1ccccc1,-4,2,76*,25,79*[fluorescence artefact?],-5
Cc1cccc(OCCCCCn2ccnc2)c1,.,1,2,136,-1,6
CCOC(=O)c1cc(C#N)c(SCC(=O)c2cc(C#N)c(SC)nc2C)nc1C,.,.,32,288*,35,3
COc1ccc(-c2cc(C(=O)Nc3cnn(Cc4ccccc4C)c3)no2)cc1OC,78*,5,.,.,.,.
CN1CCN(S(=O)(=O)c2ccc3c4c(cccc24)C(=O)N3)CC1,.,2,-10,148,26,9
Cc1ccc(CC2S/C(=C(/C#N)C(=O)NCc3ccco3)N(c3ccccc3)C2=O)cc1 (stereo not given),13,63*,5,119,9,3
COc1ccc(C(O)(CCc2ccccc2)CCN2CCCCC2)cc1 (stereo not given),10,.,.,.,.,.
CCOc1ccc(N2CC(C(=O)OCC(=O)NCc3ccccc3)CC2=O)cc1 (stereo not given),.,3,.,.,.,.
SMILES,E-sel TNF inh,cytoskel mod,ERb coact inh,ERa SRC1 pot,ERa SRC1 inh,Calb biofilm kill
Cc1ccc(/C=c2/sc3nnc(-c4ccccc4Cl)n3c2=O)o1,-35,-2,44,42,58*[fluorescence artefact?],10
CCOC(=O)c1c(C)nc(C)c(C(=O)OCC)c1-c1ccc(Br)cc1,8,.,.,.,.,.
CCCOc1ccc(-c2nnn(CC(=O)c3ccc4c(c3)OCCO4)n2)cc1,21,8,-7,141,-10,6
O=C(Nc1nc2ccccc2[nH]1)c1cc2ccccc2o1,12,.,.,.,.,.
COc1ccc(C(=O)CN2C(=O)NC3(CCCc4ccccc43)C2=O)cc1OC (stereo not given),100*,10,18,87,11,9
CSc1nc2sc3c(c2c(=O)n1C)CCCC3,-4,.,1,100,4,9
O=C(Nc1ccncc1)C1c2ccccc2Oc2ccccc21,-14,.,9,102,98*[fluorescence artefact?],-5
c1ccc(-c2nn3c(Cn4nnc5ccccc54)nnc3s2)nc1,16,4,50,27,85*[fluorescence artefact?],10
CC(=O)C(C(C)=O)c1c(Cl)c(O)c(O)c2c(C(=O)c3ccccc3)coc12,-3,27,55*[fluorescence artefact?],83,22,4
Cc1[nH]c(=O)[nH]c(=O)c1NC(=O)c1cccs1,-22,9,-6,102,87*[fluorescence artefact?],9
Cc1[nH]nc2c1C1(C(=O)N(Cc3ccc(Cl)cc3)c3ccccc31)C(C#N)=C(N)O2 (stereo not given),100*,23,7,87,5,13
CCC(=O)Nc1cccc(NC(=O)c2ccc(C)cc2Cl)c1,-19,.,.,.,.,.
NC(=O)C1CCN(C(=O)c2ccc(NC3=NC4CS(=O)(=O)CC4S3)cc2)CC1 (stereo not given),8,-6,.,.,.,.
COc1ccc2nc(SCC(=O)N3CCN(c4ccc(F)cc4)CC3)c(C#N)cc2c1,6,41,19,481*[fluorescence artefact?],14,4
Clc1ccc(-c2nc3n(n2)Cc2ccccc2-3)cc1,13,-9,16,289*,21,10
COC(=O)c1cc(Br)c(=O)n(Cc2ccncc2)c1,64*,14,0,102,-6,-1
O=C1Nc2ccccc2C(O)(C(=O)NC2CC2)N1c1ccc(Cl)c(Cl)c1 (stereo not given),.,.,1,86,-1,-1
COc1ccc(CC(=O)Nc2ccc(-c3noc(-c4ccccc4OC)n3)cc2)cc1,-8,-14,16,328*[fluorescence artefact?],31,2
Cn1c(C(=O)Nc2ccc3c(c2)OCO3)cc2c(=O)n(C)c3ccccc3c21,16,.,59*,66,77*,4
CCc1ccc(C(=O)CSc2nc3cc(S(=O)(=O)N4CCOCC4)ccc3n2CC)cc1,-6,.,.,.,.,.
O=C(OCc1nnc(-c2ccccc2)o1)c1ccc(Cl)cc1,-30,.,.,.,.,.
Cc1ccc(CC2CC(=O)N(c3cc(C)on3)C2=O)cc1 (stereo not given),.,.,-15,201*[fluorescence artefact?],-10,1
CCOC(=O)CC(=O)CSc1nc(N)c(C#N)c(-c2ccc(F)cc2)c1C#N,.,-5,-9,107,-3,6
CCC(C)C(NC(=O)c1ccccc1NC(=O)c1ccc(OC)cc1)C(=O)NCc1ccco1 (stereo not given),.,10,40,65,67*[fluorescence artefact?],-4
CCOC(=O)C1CCC(CNCc2ccc(Cl)cc2)CC1 (stereo not given),18,.,.,.,.,.
COc1cccc(C(=O)Nc2c(C(N)=O)oc3ccccc23)c1,.,-9,90*[fluorescence artefact?],81,1,13
O=c1c2ccccc2nnn1CSc1ncnc2ccccc12,0,-9,.,.,.,.
COc1ccc(-c2nc3ccccc3c(=O)n2CCOc2cccc(C)c2C)cc1,30,.,.,.,.,.
CCOC(=O)C1=C(c2ccccc2)OC(N)=C(C#N)C1c1cccs1 (stereo not given),-26,16,.,.,.,.
CN1Cc2cc(C(=O)c3cc(Cl)cc(CSc4ncccn4)c3O)cnc2NC1=O,-1,-45,21,123,56*,8
